Assay [1] is described as follows: antimalarial activity against Dd2 strain (AID 2302;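 active = growth inhibition above 50% at the single 2 µM test dose, taken to imply half-maximal potency below 2 µM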;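 note: 0% = DMSO untreated growth and 100% = chloroquine plus artemisinin killed control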). As to conditions: P. falciparum Dd2 in RBCs, LDH growth readout, 72 h; at 2 µM; hits give high values.
Assay [2] can be described thus: HepG2 cytotoxicity, primary screen, cytotoxicity control for P. falciparum antimalarial project, cell-based, ATP luminescence (AID 2303;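 active = inhibition above 50%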;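 note: 0% = DMSO wells and 100% = digitonin-killed cells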). As to conditions: HepG2 viability, 24-48 h, at 10 µM, hits give high values.
Assay [3] has as its target L-lactate dehydrogenase (Plasmodium falciparum (isolate CDC / Honduras)) (UniProt Q27743). As to the kind of experiment: PfLDH activity inhibition – cell lysate, 3D7 strain, counter-screen for P. falciparum growth inhibition project (AID 2304).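 Note: 0% = vehicle and 100% = reference inhibitor.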 As to conditions: P. falciparum 3D7 crude extract, LDH APAD/NBT absorbance; at 2 µM; hits give high values.
Assay [4] in a line: inhibition of 3D7 malaria parasite growth – strain 3D7 (AID 2306).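 Note: 0% = DMSO wells and 100% = chloroquine plus artemisinin control wells.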 The following applies: P. falciparum 3D7 erythrocytic growth, LDH absorbance, 72 h; at 2 µM; hits give high values.
Assay [5] concerns the target Calcium-dependent protein kinase 1 (Plasmodium falciparum (isolate 3D7)) (UniProt P62344). Put plainly: PfCDPK1 kinase inhibitors, biochemical, TCAMS library (AID 1159585; cut-off not given, nearly all actives have IC50 up to about 0.98 µM;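 note: inhibitors leave more ATP so luminescence rises with inhibition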). The following applies: recombinant PfCDPK1, Kinase-Glo ATP depletion luminescence. On the technique in general: In Kinase-Glo more light means more ATP remaining.
Assay [6] has as its target Plasmodium falciparum protein kinase 6 (PK6, PF3D7_1337100) (UniProt Q8IDW1). As to the kind of experiment: PfPK6 kinase inhibitors, biochemical, TCAMS library (AID 1159586). The following applies: recombinant PfPK6, Kinase-Glo ATP depletion luminescence.
Assay [7] concerns the target Protein kinase 7 (PK7), Plasmodium falciparum 3D7 (PF3D7_0213400) (UniProt Q7YTF7). Put plainly: inhibition of Plasmodium PK7 catalytic activity – biochemical, TCAMS antimalarial set, Kinase-Glo luminescence (AID 1159587). The following applies: recombinant PfPK7, Kinase-Glo ATP depletion luminescence.
Assay [8] addresses Calcium-dependent protein kinase 4 (Plasmodium falciparum (isolate 3D7)) (UniProt Q8IBS5). As to the kind of experiment: PfCDPK4 kinase inhibitors, biochemical, TCAMS library (AID 1159588; cut-off not given, nearly all actives have IC50 up to about 0.91 µM). As to conditions: recombinant PfCDPK4, Kinase-Glo ATP depletion luminescence.

Values without a mark were called inactive. For some assays here: Potency and affinity values are given separately. The source made the active and inactive calls. Unless noted, the rule behind the calls is not given here.

Chain of Plasmodium falciparum protein kinase 6 (PK6, PF3D7_1337100) (Q8IDW1 1-305): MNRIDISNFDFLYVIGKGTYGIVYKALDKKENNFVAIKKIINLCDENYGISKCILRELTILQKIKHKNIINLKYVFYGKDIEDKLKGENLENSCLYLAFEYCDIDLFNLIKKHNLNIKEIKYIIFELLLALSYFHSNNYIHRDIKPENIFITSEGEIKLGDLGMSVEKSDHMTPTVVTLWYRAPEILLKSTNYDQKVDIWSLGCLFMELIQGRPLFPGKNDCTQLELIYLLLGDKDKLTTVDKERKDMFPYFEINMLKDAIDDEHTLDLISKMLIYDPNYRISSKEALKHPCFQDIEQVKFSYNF
Chain of Calcium-dependent protein kinase 4 (Plasmodium falciparum (isolate 3D7)) (Q8IBS5 whole entry, looked up): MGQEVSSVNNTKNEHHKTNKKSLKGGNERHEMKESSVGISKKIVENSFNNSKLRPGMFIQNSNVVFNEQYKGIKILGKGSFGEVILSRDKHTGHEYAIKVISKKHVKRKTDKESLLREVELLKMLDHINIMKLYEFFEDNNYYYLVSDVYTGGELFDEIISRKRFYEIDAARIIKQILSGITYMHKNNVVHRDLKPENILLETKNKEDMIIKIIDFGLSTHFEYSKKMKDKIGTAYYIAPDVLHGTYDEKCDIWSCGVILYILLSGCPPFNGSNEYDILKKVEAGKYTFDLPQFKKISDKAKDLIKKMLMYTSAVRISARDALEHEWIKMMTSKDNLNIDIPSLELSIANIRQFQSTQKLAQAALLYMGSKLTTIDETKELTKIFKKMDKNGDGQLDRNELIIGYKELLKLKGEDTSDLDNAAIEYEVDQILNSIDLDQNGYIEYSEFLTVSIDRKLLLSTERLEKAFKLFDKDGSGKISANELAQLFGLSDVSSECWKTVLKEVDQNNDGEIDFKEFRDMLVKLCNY
Chain of Protein kinase 7 (PK7), Plasmodium falciparum 3D7 (PF3D7_0213400) (Q7YTF7 1-343): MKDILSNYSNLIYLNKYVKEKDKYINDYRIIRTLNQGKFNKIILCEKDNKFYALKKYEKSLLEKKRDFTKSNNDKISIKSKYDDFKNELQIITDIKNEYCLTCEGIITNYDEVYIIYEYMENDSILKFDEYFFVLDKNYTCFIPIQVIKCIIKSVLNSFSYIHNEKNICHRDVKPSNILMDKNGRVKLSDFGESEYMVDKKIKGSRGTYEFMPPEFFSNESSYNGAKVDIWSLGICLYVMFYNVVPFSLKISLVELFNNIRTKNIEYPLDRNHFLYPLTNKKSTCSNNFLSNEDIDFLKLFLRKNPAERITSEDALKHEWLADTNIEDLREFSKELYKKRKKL
Chain of L-lactate dehydrogenase (Plasmodium falciparum (isolate CDC / Honduras)) (Q27743 whole entry, looked up): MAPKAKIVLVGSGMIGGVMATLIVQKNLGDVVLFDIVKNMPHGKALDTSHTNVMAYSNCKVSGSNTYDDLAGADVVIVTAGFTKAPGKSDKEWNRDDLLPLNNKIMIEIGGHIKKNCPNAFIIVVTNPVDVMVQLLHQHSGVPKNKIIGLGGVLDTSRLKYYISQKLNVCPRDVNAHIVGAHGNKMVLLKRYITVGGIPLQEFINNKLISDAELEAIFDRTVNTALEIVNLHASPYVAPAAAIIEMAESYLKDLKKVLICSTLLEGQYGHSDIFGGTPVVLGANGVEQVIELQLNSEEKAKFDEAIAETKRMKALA
Chain of Calcium-dependent protein kinase 1 (Plasmodium falciparum (isolate 3D7)) (P62344 whole entry, looked up): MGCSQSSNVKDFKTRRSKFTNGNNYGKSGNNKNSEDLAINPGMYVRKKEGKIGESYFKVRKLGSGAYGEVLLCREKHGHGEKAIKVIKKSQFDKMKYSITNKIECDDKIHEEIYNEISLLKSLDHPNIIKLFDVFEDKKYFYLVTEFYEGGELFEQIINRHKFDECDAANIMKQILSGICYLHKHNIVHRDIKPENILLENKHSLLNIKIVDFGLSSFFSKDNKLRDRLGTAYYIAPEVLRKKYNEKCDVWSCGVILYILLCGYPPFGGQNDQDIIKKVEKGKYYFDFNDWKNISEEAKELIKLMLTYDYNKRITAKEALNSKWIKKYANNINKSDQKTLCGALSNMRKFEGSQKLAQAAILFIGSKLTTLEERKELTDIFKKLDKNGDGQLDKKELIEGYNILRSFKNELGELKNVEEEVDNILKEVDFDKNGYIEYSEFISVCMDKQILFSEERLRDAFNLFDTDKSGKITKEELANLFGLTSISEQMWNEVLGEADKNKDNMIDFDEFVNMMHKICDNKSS

Broadly, the inhibition is the change of the read-out against control, counted positive when it falls. On to `COc1ccc(CCN(C)CCCCNC(=O)c2ccc(NC(=O)c3ccc(Cl)cc3)cc2)c(OC)c1`, for which the figures for the growth inhibition in assay [1] and in assay [4] were 0% and 87% (active), respectively. The inhibition in assay [2] is 12%; in assay [3] it was 4%. Besides, the outcome in assay [5], in assay [6], in assay [7] and in assay [8] was inactive.
For the molecule `COc1ccc(CCn2c(=N)c(C(=O)NCc3ccccc3)cc3c(=O)n4ccccc4nc32)cc1`, the growth inhibition was 18% in assay [1] and 100% (active) in assay [4]. Also, the inhibition was 14% in assay [2] and -1% in assay [3]. Moreover, the result in assay [5], in assay [6], in assay [7] and in assay [8] was inactive.
In the case of `CN1CCN(CCNc2c3ccccc3nc3ccc4ccccc4c23)CC1`, the growth inhibition in assay [1] and in assay [4] was 99% (active) each time. The results for the inhibition in assay [2] and in assay [3] were 22% and -6%, respectively. Further, the result in assay [5], in assay [6], in assay [7] and in assay [8] was inactive.
On to `Cc1ccc(Cn2nc(N3CCNCC3)ccc2=O)cc1NC(=O)Nc1ccc(-c2ccccc2)cc1`, for which the results for the growth inhibition in assay [1] and in assay [4] were 20% and 94% (active), respectively. In addition, the inhibition in assay [2] is 46%; in assay [3] it was -1%. Further, the result in assay [5], in assay [6], in assay [7] and in assay [8] was inactive.
Take `CN1C(=CC(=O)NC(=O)c2ccccc2)C(C)(C)c2ccccc21`: the growth inhibition in assay [1] is 89% (active); in assay [4] it was 93% (active). For the same molecule, the figures for the inhibition in assay [2] and in assay [3] were -5% and 4%, respectively. Also, the outcome in assay [5], in assay [6], in assay [7] and in assay [8] was inactive.
Regarding `Cc1cccnc1Nc1nc(-c2ccccn2)cs1`, the growth inhibition in assay [1] is 99% (active); in assay [4], 96% (active). Further, the inhibition was 60% (active) in assay [2] and -1% in assay [3]. Further, the result in assay [5], in assay [6], in assay [7] and in assay [8] was inactive.
With `O=C(NCCCN1CCOCC1)c1csc(Nc2ccc(Cl)c(Cl)c2)n1`, the growth inhibition was 23% in assay [1] and 92% (active) in assay [4]. Besides, the inhibition is 5% in assay [2] and 2% in assay [3]. Further, the result in assay [5], in assay [6], in assay [7] and in assay [8] was inactive.
For `CN(CCCCNC(=O)c1cc2ccccc2[nH]1)C1CC2(CCN(C(=O)OC(C)(C)C)CC2)c2ccccc21` (configuration not stated), the growth inhibition is 75% (active) in assay [1] and 86% (active) in assay [4]. For the same molecule, the inhibition in assay [2] was 12%; in assay [3] it was 2%. The outcome in assay [5], in assay [6], in assay [7] and in assay [8] was inactive.
Regarding `CCC(C)NS(=O)(=O)c1ccc2nc(Nc3ccc(C)cc3)n([C@H](C)C(C)(C)C)c2c1` (some centres not stated), the growth inhibition in assay [1] and in assay [4] was 98% (active) throughout. The inhibition is 2% in assay [2] and 0% in assay [3]. Besides, the outcome in assay [5], in assay [6], in assay [7] and in assay [8] was inactive.
As to `CS(=O)(=O)c1ccccc1CNC(=O)c1ccc(-c2cccc(-c3nc4ccc(C(F)(F)F)cc4[nH]3)c2)cc1`, the values for the growth inhibition in assay [1] and in assay [4] were 4% and 91% (active), respectively. For the same molecule, the inhibition in assay [2] was 36%; in assay [3], 4%. Also, the result in assay [5], in assay [6], in assay [7] and in assay [8] was inactive.
`Cc1ccc(-c2nc(NC(=O)Nc3ccc(C(F)(F)F)cc3)sc2C)cc1Cl`: the growth inhibition was 86% (active) in assay [1] and 99% (active) in assay [4]. The figures for the inhibition in assay [2] and in assay [3] were 29% and -5%, respectively. The result in assay [5], in assay [6], in assay [7] and in assay [8] was inactive.
For `COc1ccc2nc3cc(Cl)ccc3c(NCCO)c2c1`, the results for the growth inhibition in assay [1] and in assay [4] were 93% (active) and 101% (active), respectively. Besides, the inhibition was 12% in assay [2] and 9% in assay [3]. In addition, the outcome in assay [5], in assay [6], in assay [7] and in assay [8] was inactive.
With `COc1ccc2nccc([C@@H](O)CN3CCC(NC(=O)C(c4ccsc4)N4CCN(c5ccccc5OC)CC4)CC3)c2c1` (some centres not stated), the growth inhibition in assay [1] is 50% (active); in assay [4], 95% (active). Besides, the inhibition in assay [2] was 11%; in assay [3], -2%. Besides, the outcome in assay [5], in assay [6], in assay [7] and in assay [8] was inactive.
Consider `COc1ccccc1C1CN(CCNC(=O)c2ncc(C)[nH]2)Cc2ccccc2O1` (configuration not stated), for which the growth inhibition in assay [1] was 86% (active); in assay [4], 90% (active). For the same molecule, the values for the inhibition in assay [2] and in assay [3] were 4% and 0%, respectively. Besides, the outcome in assay [5], in assay [6], in assay [7] and in assay [8] was inactive.
As to `Cc1cc(NC(=O)Nc2ccc(Oc3ccccc3)cc2)c2ccccc2n1`, the figures for the growth inhibition in assay [1] and in assay [4] were 28% and 91% (active), respectively. In addition, the inhibition in assay [2] was 2%; in assay [3] it was 4%. In addition, the outcome in assay [5], in assay [6], in assay [7] and in assay [8] was inactive.
As to `C=C1C[C@@H](n2cnc3c(NC(=O)c4ccccc4)ncnc32)[C@@H](F)[C@@H]1OC(c1ccccc1)(c1ccccc1)c1ccccc1`, the figures for the growth inhibition in assay [1] and in assay [4] were 97% (active) and 98% (active), respectively. Also, the results for the inhibition in assay [2] and in assay [3] were 16% and -5%, respectively. The outcome in assay [5], in assay [6], in assay [7] and in assay [8] was inactive.
In the case of `CN(C)c1ccc(C2(c3ccccc3)N=C(N)N(CCCc3ccccc3)C2=O)cc1` (configuration not stated), the growth inhibition was 97% (active) in assay [1] and 99% (active) in assay [4]. In addition, the inhibition in assay [2] is 4%; in assay [3], 0%. Besides, the result in assay [5], in assay [6], in assay [7] and in assay [8] was inactive.
Take `O=C(NCCCCN1CCC(c2c[nH]c3ccc(-c4ccccc4)cc23)CC1)c1ccc(-c2ccccc2)cc1`: the growth inhibition in assay [1] is 40%; in assay [4], 97% (active). Further, the inhibition is 48% in assay [2] and 3% in assay [3]. Further, the result in assay [5], in assay [6], in assay [7] and in assay [8] was inactive.
Consider `COc1cc(NC(=O)c2ccc3oc4ccccc4c3c2)ccc1OCCN1CCCCC1`, for which the growth inhibition in assay [1] is 11%; in assay [4], 89% (active). The inhibition was 12% in assay [2] and -4% in assay [3]. Moreover, the result in assay [5], in assay [6], in assay [7] and in assay [8] was inactive.

(Values after PubChem BioAssay.)
